The results in this text go back to PubChem BioAssay.

Molecules are shown by their SMILES. A number with no mark means an inactive call. Active and inactive are the calls of the source. Cut-off read from the data, not from the text of the source, unless noted: active = inhibition above about 30%; inactive = the rest.

The target in test [1] is Nuclear receptor coactivator 3 (Homo sapiens) (UniProt Q9Y6Q9). Briefly: SRC3 coactivator transcriptional activity inhibitors, confirmation, cell-based, luminescence, quadruplicate (AID 588792;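 active = mean inhibition over 43.08%, the solvent-only control mean plus 3 SD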;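 note: 0% = DMSO treated cells and 100% = gossypol at 36 µM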). The settings on record: HEK293 GAL4-SRC3 luciferase reporter, at 3.6 µM, active compounds read high. A general note: In a reporter assay the amount or activity of a reporter protein is the signal.

Test [2] relates to transactivating tegument protein VP16 (Human herpesvirus 1), Gal4-VP16 luciferase reporter. Briefly: VP16 transactivation inhibitors, counter-screen for SRC3 inhibitor project, cell-based, luminescence, high throughput (AID 588794). To be noted: mammalian cells, VP16-driven luciferase reporter luminescence; at 3.6 µM; active compounds read high. (A counterscreen serves to expose hits that act by an unwanted route or on another target.)

Test [3] has as its target Nuclear receptor coactivator 1 (Homo sapiens) (UniProt Q15788). The test can be described thus: SRC1 coactivator transcriptional activity inhibitors, confirmation, cell-based, luminescence, quadruplicate (AID 588820;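 active = mean inhibition above 46.68%, the untreated control wells mean plus 3 SD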;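 note: 0% = DMSO wells and 100% = gossypol 36 µM treated wells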). The settings on record: HEK293 GAL4-SRC1 luciferase reporter, at 3.6 µM, active compounds read high.
Test [4] is described as follows: VP16 transactivation inhibitors, counter-screen for SRC1 inhibitor project, cell-based, luminescence, high throughput (AID 588824; in the data active = inhibition above about 25%). The settings on record: cell-based VP16 transactivation luciferase luminescence; at 3.6 µM; active compounds read high.
Test [5] in a line: StAR promoter reporter inhibitors, counter-screen for LRH-1 inverse agonist project, cell-based, luminescence, high throughput (AID 651611; in the data active = inhibition above about 28%). The settings on record: StAR promoter luciferase reporter counterscreen, at 3.6 µM, active compounds read high.
The target of test [6] is Nuclear receptor subfamily 5 group A member 2 (Homo sapiens) (UniProt O00482). Briefly: LRH-1 (NR5A2) inverse agonists, retest, confirmation, cell-based, luminescence (AID 651613; in the data active = inhibition above about 42%;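 note: HEK293T cells co-transfected with LRH-1 and StAR promoter luciferase reporter; 0% = vehicle wells and 100% = parental cells lacking receptor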). The settings on record: cell-based LRH-1 luciferase reporter, inverse agonism; at 3.6 µM; active compounds read high.
Test [7] deals with Steroidogenic factor 1 (Homo sapiens) (UniProt Q13285). Briefly: SF1 (NR5A1) inverse agonists, counter-screen for LRH-1 inverse agonist project, cell-based, luminescence, high throughput (AID 651614; in the data active = inhibition above about 44%;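 note: cells cotransfected with StAR promoter reporter and SF1 expression vector; 0% = vehicle on cells with receptor and 100% = vehicle on cells lacking receptor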). To be noted: cell-based SF1 luciferase reporter, at 3.6 µM, active compounds read high.
A short description of test [8]: VP16 transactivation reporter inhibitors, counter-screen for LRH-1 inverse agonist project, cell-based, luminescence, high throughput (AID 651615; in the data active = inhibition above about 33%). To be noted: Gal4-VP16 luciferase reporter cells, at 3.6 µM, active compounds read high.
Test [9] relates to transactivating tegument protein VP16 (Human herpesvirus 1). Briefly: VP16 transactivation reporter inhibitors, counter-screen for SRC2 inhibitor project, cell-based, luminescence, single concentration (AID 652007; in the data active = inhibition above about 36%). To be noted: cell-based VP16 transactivation luciferase reporter, at 8.9 µM, active compounds read high.
Test [10] deals with Nuclear receptor coactivator 2 (Homo sapiens) (UniProt Q15596). The test can be described thus: SRC2 coactivator transcriptional activity inhibitors, confirmation, cell-based, luminescence, HEK293, triplicate (AID 652008;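 active = mean inhibition above 46.5%, the solvent-only control mean plus 3 SD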;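 note: 0% = DMSO-treated cells and 100% = Gossypol at 36 µM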). To be noted: HEK293 GAL4-SRC2 luciferase reporter, at 8.9 µM, active compounds read high.
Nuclear receptor coactivator 2 (Homo sapiens), sequence (Q15596 whole entry, looked up, the tested form may be a part): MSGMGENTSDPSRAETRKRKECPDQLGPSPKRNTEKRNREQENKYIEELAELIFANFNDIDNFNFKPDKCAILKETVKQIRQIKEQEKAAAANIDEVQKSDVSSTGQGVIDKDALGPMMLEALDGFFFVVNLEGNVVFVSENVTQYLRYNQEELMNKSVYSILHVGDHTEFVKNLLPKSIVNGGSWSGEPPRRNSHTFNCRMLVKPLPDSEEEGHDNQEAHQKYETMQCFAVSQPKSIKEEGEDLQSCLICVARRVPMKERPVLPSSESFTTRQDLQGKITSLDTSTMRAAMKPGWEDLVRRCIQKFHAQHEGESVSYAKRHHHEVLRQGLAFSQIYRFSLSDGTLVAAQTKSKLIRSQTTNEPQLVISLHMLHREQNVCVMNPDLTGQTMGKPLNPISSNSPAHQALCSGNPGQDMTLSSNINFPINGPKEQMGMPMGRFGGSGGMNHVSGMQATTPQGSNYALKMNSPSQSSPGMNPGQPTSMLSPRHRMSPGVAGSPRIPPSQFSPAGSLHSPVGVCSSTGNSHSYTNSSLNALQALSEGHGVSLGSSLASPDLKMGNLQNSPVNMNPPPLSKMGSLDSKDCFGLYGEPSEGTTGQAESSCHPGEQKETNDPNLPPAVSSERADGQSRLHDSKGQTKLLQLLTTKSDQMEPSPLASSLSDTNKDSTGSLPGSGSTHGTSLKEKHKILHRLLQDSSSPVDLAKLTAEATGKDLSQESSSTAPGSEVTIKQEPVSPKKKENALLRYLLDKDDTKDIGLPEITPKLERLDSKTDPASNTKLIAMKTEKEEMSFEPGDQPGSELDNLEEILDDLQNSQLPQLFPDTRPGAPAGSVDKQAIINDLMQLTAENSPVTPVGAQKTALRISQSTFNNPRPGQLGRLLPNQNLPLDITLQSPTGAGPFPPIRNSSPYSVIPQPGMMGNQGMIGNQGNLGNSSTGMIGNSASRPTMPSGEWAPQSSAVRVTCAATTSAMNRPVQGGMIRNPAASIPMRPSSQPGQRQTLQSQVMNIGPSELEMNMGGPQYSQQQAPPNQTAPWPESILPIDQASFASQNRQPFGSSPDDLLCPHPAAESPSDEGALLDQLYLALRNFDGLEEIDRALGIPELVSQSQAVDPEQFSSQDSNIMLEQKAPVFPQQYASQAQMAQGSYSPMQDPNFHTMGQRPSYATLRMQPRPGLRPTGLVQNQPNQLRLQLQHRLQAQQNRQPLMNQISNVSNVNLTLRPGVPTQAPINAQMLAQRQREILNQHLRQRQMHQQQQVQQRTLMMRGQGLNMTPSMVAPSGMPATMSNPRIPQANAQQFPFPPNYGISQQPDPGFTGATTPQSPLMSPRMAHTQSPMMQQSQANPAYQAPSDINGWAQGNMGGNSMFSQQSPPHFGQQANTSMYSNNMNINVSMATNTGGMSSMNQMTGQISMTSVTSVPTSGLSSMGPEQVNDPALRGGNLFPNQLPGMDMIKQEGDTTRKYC

Steroidogenic factor 1 (Homo sapiens), sequence (Q13285 whole entry, looked up, the tested form may be a part): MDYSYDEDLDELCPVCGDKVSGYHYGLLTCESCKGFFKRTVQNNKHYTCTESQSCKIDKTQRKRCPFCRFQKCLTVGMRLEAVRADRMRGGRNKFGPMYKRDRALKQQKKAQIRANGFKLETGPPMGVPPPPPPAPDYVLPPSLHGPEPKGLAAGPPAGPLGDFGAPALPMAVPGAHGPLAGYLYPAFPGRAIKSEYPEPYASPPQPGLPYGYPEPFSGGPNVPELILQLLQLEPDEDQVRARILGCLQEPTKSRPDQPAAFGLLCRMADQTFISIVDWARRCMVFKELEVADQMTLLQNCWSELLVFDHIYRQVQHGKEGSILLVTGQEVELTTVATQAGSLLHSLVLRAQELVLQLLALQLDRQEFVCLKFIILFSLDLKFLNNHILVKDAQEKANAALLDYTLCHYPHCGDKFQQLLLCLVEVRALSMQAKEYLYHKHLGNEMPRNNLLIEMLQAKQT
Nuclear receptor subfamily 5 group A member 2 (Homo sapiens), sequence (O00482 whole entry, looked up): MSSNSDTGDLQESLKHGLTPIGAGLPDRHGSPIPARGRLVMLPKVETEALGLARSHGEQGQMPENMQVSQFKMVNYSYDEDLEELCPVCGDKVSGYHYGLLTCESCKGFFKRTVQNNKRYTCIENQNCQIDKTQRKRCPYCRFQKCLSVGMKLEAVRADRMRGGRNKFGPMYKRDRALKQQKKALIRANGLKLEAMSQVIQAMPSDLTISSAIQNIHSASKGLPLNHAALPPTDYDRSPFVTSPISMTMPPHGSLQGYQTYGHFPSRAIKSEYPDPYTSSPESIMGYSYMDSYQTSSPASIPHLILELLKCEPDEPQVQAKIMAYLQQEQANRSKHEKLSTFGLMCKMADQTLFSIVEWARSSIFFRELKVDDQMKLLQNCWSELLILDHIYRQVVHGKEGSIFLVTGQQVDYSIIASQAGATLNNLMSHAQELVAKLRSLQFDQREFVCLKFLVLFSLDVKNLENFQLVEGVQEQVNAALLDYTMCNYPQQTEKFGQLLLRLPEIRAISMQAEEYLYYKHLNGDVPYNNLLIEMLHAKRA
Nuclear receptor coactivator 1 (Homo sapiens), sequence (Q15788 whole entry, looked up, the tested form may be a part): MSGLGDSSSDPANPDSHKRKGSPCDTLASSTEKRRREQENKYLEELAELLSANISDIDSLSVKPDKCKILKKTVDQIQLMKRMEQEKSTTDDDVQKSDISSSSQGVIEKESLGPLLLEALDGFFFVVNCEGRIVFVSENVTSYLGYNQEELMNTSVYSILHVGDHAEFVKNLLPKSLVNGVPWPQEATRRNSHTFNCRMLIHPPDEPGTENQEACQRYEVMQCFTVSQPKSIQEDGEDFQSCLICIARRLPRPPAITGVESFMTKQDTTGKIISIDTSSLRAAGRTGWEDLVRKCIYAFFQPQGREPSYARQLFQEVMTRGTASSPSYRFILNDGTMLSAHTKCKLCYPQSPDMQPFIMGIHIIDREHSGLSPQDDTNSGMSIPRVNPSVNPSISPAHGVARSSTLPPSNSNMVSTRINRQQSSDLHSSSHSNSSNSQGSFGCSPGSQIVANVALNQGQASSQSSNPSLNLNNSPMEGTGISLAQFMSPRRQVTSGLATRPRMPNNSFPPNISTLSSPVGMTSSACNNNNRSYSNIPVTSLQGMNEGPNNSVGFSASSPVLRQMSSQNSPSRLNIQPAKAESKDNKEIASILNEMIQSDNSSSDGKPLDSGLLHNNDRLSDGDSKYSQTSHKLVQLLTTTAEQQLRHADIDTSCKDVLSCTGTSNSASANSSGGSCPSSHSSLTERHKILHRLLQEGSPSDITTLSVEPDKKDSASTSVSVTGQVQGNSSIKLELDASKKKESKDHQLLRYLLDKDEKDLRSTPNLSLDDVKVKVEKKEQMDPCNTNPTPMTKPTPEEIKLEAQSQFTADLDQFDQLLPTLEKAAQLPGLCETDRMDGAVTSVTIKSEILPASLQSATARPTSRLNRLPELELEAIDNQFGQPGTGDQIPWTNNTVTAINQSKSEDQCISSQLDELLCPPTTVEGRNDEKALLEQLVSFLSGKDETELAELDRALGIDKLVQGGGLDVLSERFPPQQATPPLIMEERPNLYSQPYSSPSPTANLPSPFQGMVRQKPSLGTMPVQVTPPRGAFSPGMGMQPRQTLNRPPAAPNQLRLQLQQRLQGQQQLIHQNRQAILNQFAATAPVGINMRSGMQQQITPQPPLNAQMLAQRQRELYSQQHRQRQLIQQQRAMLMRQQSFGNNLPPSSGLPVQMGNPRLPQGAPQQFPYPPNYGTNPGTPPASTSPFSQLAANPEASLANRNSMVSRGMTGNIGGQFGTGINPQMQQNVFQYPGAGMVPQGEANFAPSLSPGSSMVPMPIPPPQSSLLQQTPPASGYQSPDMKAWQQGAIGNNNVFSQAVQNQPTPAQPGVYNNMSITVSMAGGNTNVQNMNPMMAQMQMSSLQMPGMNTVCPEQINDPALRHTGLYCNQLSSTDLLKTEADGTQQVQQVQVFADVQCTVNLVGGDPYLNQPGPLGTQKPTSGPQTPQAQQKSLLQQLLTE

For the compound `CC(C)(C)OC(=O)NCCCCCc1cn([C@@H](CO)C(=O)NCCCCCCCCCCC(=O)N2CCN(C(=O)OC(C)(C)C)CC2)nn1`, the inhibition (commonly the relative decrease from the control value, in per cent) in test [1] is 23.4%; in test [2], 66.8% (active); in [3] it was 0.34%; in test [4] it was 71.4% (active); in [5], 59.5% (active); in [6] it was 69.4% (active). The inhibition in test [7] was 69.9% (active); in [8] it was 80.6% (active); in test [9], 55% (active); in [10], 48.7% (active).
As for `CC1OC2CC(=O)OC2C2=C1C(=O)c1c(O)cccc1C2=O` (stereo not given), the inhibition was 97.6% (active) in test [1]; 95.2% (active) in [2]; 97.5% (active) in test [3]; 95.2% (active) in [4]; 96.8% (active) in test [5]; 110% (active) in [6]. Besides, the inhibition in [7] is 98.2% (active); in [8] it was 96.8% (active); in test [9] it was 98.9% (active); in test [10], 99.7% (active).
Regarding `O=C(NC1CCCCC1)C(c1cccnc1)N(C(=O)CCl)c1ccccc1Cl` (stereo not given), the inhibition was 81.8% (active) in test [1]; 64% (active) in test [2]; 67.1% (active) in test [3]; 59.1% (active) in test [4]; 54.7% (active) in [5]; 70.4% (active) in test [6]. Moreover, the inhibition in test [7] is 67.5% (active); in [8], 64.8% (active); in test [9] it was 38.6% (active); in test [10], 55.5% (active).
For the compound `COc1ccccc1-c1nnc(Sc2nc([N+](=O)[O-])nn2C)o1`, the inhibition was 58.5% (active) in [1]; 32.7% (active) in test [2]; 18.7% in test [3]; 36.4% (active) in [4]; 59.9% (active) in [5]; 62% (active) in test [6]. Besides, the inhibition in test [7] was 38.3%; in test [8], 64.1% (active); in [9], 46.1% (active); in [10], 65.3% (active).
As to `CC1CCc2c(sc(NC(=O)CSc3ncn[nH]3)c2C#N)C1` (stereo not given), the inhibition was 56% (active) in test [1]; 66.1% (active) in test [2]; 31.9% in [3]; 61.4% (active) in test [4]; 32.5% (active) in test [5]; 56.7% (active) in test [6]. The inhibition in [7] is 39.5%; in [8], 61.9% (active); in test [9], 87% (active); in test [10] it was 90.2% (active).
As to `CC(O)CC(=O)OC[C@]12CC[C@H]3[C@@](C)(CC[C@H]4C(C)(C)CCC[C@]34C)[C@@H]1CC(C1=CC(=O)OC1O)O2` (stereo not given in full), the inhibition in [1] is 30.2%; in test [2] it was 53.4% (active); in [3] it was 31%; in test [4] it was 43.4% (active); in test [5] it was 51.2% (active); in test [6] it was 76.6% (active). In addition, the inhibition in test [7] is 80.5% (active); in [8], 75.2% (active); in test [9] it was 50.6% (active); in test [10] it was -41%.
Take `COc1cc2cc(C(=O)Nc3ccc4c(c3)OCCO4)[nH]c2cc1OC`: the inhibition in [1] is 27.4%; in [2] it was -26.5%; in test [3], -2.55%; in test [4] it was -48.8%; in [5] it was -32.3%; in [6], -49.1%. For the same compound, the inhibition was -20.5% in [7], -35.9% in test [8], -41.9% in [9] and 38.2% in [10].
On to `Clc1ccc(-n2ncc3c(NCCN4CCOCC4)ncnc32)cc1`, for which the inhibition in test [1] was 37.8%; in [2], -3.35%; in [3], 3.19%; in [4], -21.6%; in test [5], 28.4% (active); in test [6] it was -30.3%. Further, the inhibition in test [7] was 33.4%; in [8], -23.4%; in test [9] it was 36.7% (active); in test [10], 58.9% (active).
As to `N#Cc1c(N)n(C2OC(CO)C(O)C2O)c2ncnc(N)c12` (stereo not given), the inhibition is 96% (active) in [1]; 96% (active) in [2]; 79.9% (active) in test [3]; 95.1% (active) in test [4]; 85.9% (active) in test [5]; 106% (active) in test [6]. For the same compound, the inhibition in [7] is 95.6% (active); in test [8], 96.3% (active); in test [9] it was 62% (active); in [10], 66.3% (active).
As to `NC(=S)NN=Cc1nccc2c(C(F)(F)C(F)(F)C(F)(F)F)cccc12`, the inhibition in test [1] is 93.5% (active); in test [2], 87.2% (active); in test [3] it was 85.5% (active); in test [4], 88.5% (active); in test [5], 92.3% (active); in test [6] it was 107% (active). Further, the inhibition in [7] was 95.6% (active); in [8], 82.1% (active); in test [9], -16.1%; in test [10], 18.2%.
`Cc1ccc(C(=O)N/N=C/c2c(O)ccc3ccccc23)cn1`: the inhibition was 65.9% (active) in test [1]; 62.9% (active) in test [2]; 58.7% (active) in [3]; 75.4% (active) in [4]; 84.8% (active) in [5]; 102% (active) in test [6]. Besides, the inhibition in [7] is 89.9% (active); in [8], 83.8% (active); in test [9], -4.97%; in test [10], 33.4%.
Take `C/C(CC(C)(C)C1CCCCC1)=N\NC(N)=S`: the inhibition in [1] is 72.2% (active); in test [2], 60.3% (active); in [3], 48.5% (active); in [4], 59% (active); in test [5], 45.6% (active); in test [6], 80.8% (active). In addition, the inhibition in test [7] is 82.8% (active); in test [8] it was 68.6% (active); in [9], 43.8% (active); in test [10] it was 38.4%.
For `Cc1cccc(-n2ncc3c(N(C)C4CCCCC4)ncnc32)c1`, the inhibition is 72.9% (active) in [1]; 64.4% (active) in test [2]; 28.5% in test [3]; 46.4% (active) in [4]; 60.6% (active) in [5]; 11.5% in test [6]. Moreover, the inhibition in test [7] is 52.7% (active); in [8] it was 29%; in [9] it was 52.5% (active); in test [10], 83% (active).
As for `O=C(O)c1ccccc1C(=O)Nc1ccc(Oc2cccc3ccccc23)cc1`, the inhibition was 26% in test [1]; 32.2% (active) in [2]; 28% in test [3]; 21.7% in [4]; 34.5% (active) in test [5]; 29.8% in test [6]. Moreover, the inhibition is 57% (active) in [7], 13.4% in [8], 77.6% (active) in test [9] and 75.2% (active) in test [10].
